Data as given in PubChem BioAssay (NCI).
The panel holds about 83,000 compounds, 20% with a hit somewhere; the sample as a whole holds those more often.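 Percent growth is the endpoint: 0 to 100 indicates growth inhibition (40 means 60% inhibition), 0 means no net growth, and negative values indicate cell death.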 Values without a mark were called inactive. Calls of active or inactive are those of the source. How the source made its calls: active means growth percent below 10; inactive means the rest.

Legend:
Test in all cases: NCI-60 one-dose screen, 48 h (100 = growth as untreated, 0 = no growth, -100 = all killed)
Details in all cases: 10 µM unless noted
HCT-15 colon = test system: HCT-15 colon
HT29 colon = test system: HT29 colon
SNB-75 CNS = test system: SNB-75 CNS
SNB-19 CNS = test system: SNB-19 CNS
U251 CNS = test system: U251 CNS
PC-3 prostate = test system: PC-3 prostate
SK-MEL-5 melanoma = test system: SK-MEL-5 melanoma
UACC-62 melanoma = test system: UACC-62 melanoma
LOX IMVI melanoma = test system: LOX IMVI melanoma
SK-MEL-28 melanoma = test system: SK-MEL-28 melanoma

SMILES	growth (HCT-15 colon)	growth (HT29 colon)	growth (SNB-75 CNS)	growth (SNB-19 CNS)	growth (U251 CNS)	growth (PC-3 prostate)	growth (SK-MEL-5 melanoma)	growth (UACC-62 melanoma)	growth (LOX IMVI melanoma)	growth (SK-MEL-28 melanoma)
CCC(C)(C)c1ccc(OCCCCCCN2CCN(c3ccc(C)c(Cl)c3)CC2)cc1	64.8%	82.8%	92.2%	103%	104%	78.1%	78.1%	79.2%	81.8%	96.5%
COc1cc2c(/C=C3\C(=O)Nc4ccc(Br)cc43)c(Cl)n(C)c2cc1C	6.8% (active)	7.9% (active)	31.6%	24%	10.2%	11.8%	-3% (active)	29.7%	9.9% (active)	55.6%
Brc1c(-c2ccncc2)nc2n1CCS2	105%	87%	101%	103%	91.3%	84.5%	103%	84.4%	89.4%	93.5%
CCCCCCCCCCCCCCCCCCOP(=O)(O)O	107%	106%	97%	101%	101%	92.5%	99.2%	91.5%	99.3%	111%
CC(=O)Nc1nc(C)c(C(=O)NNC(=O)Nc2ccccc2)s1	96.7%	99%	98.4%	93.9%	102%	85.2%	97%	78.1%	97.9%	105%
CCC(C)[C@H](NC(=O)Nc1cc(C(F)(F)F)cc(C(F)(F)F)c1)C(=O)N[C@@H](Cc1cn(C)cn1)C(=O)OC (stereo not given in full)	-83.2% [100 µM] (active)	-83.6% [100 µM] (active)	-100% [100 µM] (active)	-98.5% [100 µM] (active)	-98% [100 µM] (active)	-93.7% [100 µM] (active)	-97.9% [100 µM] (active)	-98.8% [100 µM] (active)	-81.2% [100 µM] (active)	-95.3% [100 µM] (active)
COC1(OC)N=C(N)C2(C#N)C3(C(=O)Nc4ccccc43)C12C#N (stereo not given)	83.8%	98.9%	66.5%	108%	67.9%	87%	81.8%	47%	50.3%	103%
O=C(/C=C/c1c[nH]c2ccccc12)c1cc2ccccc2o1	83.3%	98.9%	92%	96.2%	98.2%	75.6%	102%	87.6%	91.7%	96.6%
NC(CSC(c1ccccc1)(c1ccccc1)c1ccccc1)C(=O)NCC(=O)O (stereo not given)	73.2%	101%	76.1%	85.7%	38.3%	81.9%	44.3%	62.5%	81.4%	63.3%
CC(=O)N(N=O)c1ccc([N+](=O)[O-])cc1Cl	54.6%	89.7%	81.2%	58.6%	57.8%	47.4%	18.6%	27.9%	72.7%	68.5%
O=C(/C=C/c1ccc(Br)cc1)c1ccccc1	72.5%	69.8%	101%	86.9%	69%	82%	95.3%	92.2%	59.6%	109%
CCCCCCNC(=O)Oc1ccc(/C(=C(/C)Cc2ccc(OC)cc2)c2ccc(OCCN(C)C)cc2)cc1	1.78% (active)	-7.26% (active)	50.5%	78.8%	23.4%	56.3%	-49.6% (active)	40.5%	-15.9% (active)	68.6%
COc1cc(-c2c3c(cn2CCN2CCCCC2)-c2oncc2CC3)cc(OC)c1OC	98.3%	84%	81.4%	99.8%	101%	89.7%	98.3%	90.4%	97.7%	100%
CSCc1ncc(-c2ccc(C(F)(F)F)cc2)c(NC2CCCCCC2)n1	64.9% [25 µM]	64.9% [25 µM]	71.6% [25 µM]	73.1% [25 µM]	68.5% [25 µM]	-5.89% [25 µM] (active)	78.6% [25 µM]	70.2% [25 µM]	82.7% [25 µM]	95.6% [25 µM]
COC(=O)[C@H](Cc1cn(C)cn1)NC(=O)[C@H](Cc1c[nH]c2ccccc12)NC(=O)Nc1cc(C(F)(F)F)cc(C(F)(F)F)c1	27.7% [100 µM]	-84.2% [100 µM] (active)	-85.5% [100 µM] (active)	-91% [100 µM] (active)	-89.5% [100 µM] (active)	-89.4% [100 µM] (active)	-51.3% [100 µM] (active)	-92.9% [100 µM] (active)	-83.5% [100 µM] (active)	-80.3% [100 µM] (active)
CN1CCN(Cc2ccc(NC(=O)c3cncc(C#Cc4c(N)ncc5ccc(F)cc45)c3)cc2C(F)(F)F)CC1	25.9%	-60.1% (active)	15.5%	74.3%	43.3%	43.7%	-93.1% (active)	22.8%	-8.63% (active)	-84.9% (active)
Cc1ccc(NCc2cn(-c3ccc(C(=O)O)cc3)nc2-c2ccc(C(=O)O)cc2)cc1	110%	97.4%	96.7%	104%	97.1%	106%	108%	103%	94.6%	112%
O=C1CCNC1	101%	106%	100%	102%	87.4%	95.7%	104%	103%	113%	102%
COc1ccc2c(N)ncc(C#Cc3cc(C(=O)Nc4ccc(CN5CCN(C)CC5)c(C(F)(F)F)c4)cnc3C)c2c1	-76.2% (active)	-78.3% (active)	-11.1% (active)	-82.2% (active)	-92.2% (active)	-69.4% (active)	-51.4% (active)	28.2%	-71.4% (active)	-80.2% (active)
